hcDAF-12 act: H. contortus DAF-12 activation, primary screen; HEK293 hcDAF-12 lit1-tk-luc reporter, luminescence; 0% DMSO, 100% Δ7-dafachronic acid; activation, % at 6.8 µM; 370,000 compounds, 1.4% hits; AID 652067;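 active = activation above the mean of all tested compounds plus 3 SD, cut at about 5.5% in these data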;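 also: 100% = response to 3 µM Δ7-dafachronic acid high control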
hgDAF12 agonist: activates the H. glycines DAF-12 receptor ligand-binding domain; HEK293 GAL4-hgDAF12 UAS-luciferase reporter, agonist luminescence; normalized to butyrate control; activation, % at 6.8 µM; 370,000 compounds, 1.8% hits; AID 687014;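 active = activation above a cutoff set at the mean of all screened compounds plus 3 SD, cut at about 10% in these data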;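 also: 0% = DMSO wells and 100% = sodium butyrate wells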
DAX1 inh-1: blocks DAX1 repression of SF-1 activated StAR promoter; inhibition, % at 6.8 µM; AID 652010; HEK293T StAR-luciferase reporter, SF-1/DAX-1 repression relief; 370,000 compounds, 1.1% hits;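 active = inhibition above the mean over all tested compounds plus 3 SD, cut at about 3.6% in these data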;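 also: 0% = DAX-1 cells with DMSO and 100% = cells lacking DAX-1 with DMSO; higher inhibition means more luminescence from relief of DAX-1 repression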
ssDAF12 agonist: activates DAF-12 receptor from parasite S. stercoralis; HEK293 ssDAF-12/GRIP1 lit1-tk-luc reporter, luminescence; % of 3 µM dafachronic acid response; activation, % at 6.8 µM; 370,000 compounds, 1% hits;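 active = activation above the mean over all tested compounds plus 3 SD, cut at about 0.9% in these data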;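 also: 0% = DMSO-only wells and 100% = 3 µM delta7-dafachronic acid wells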
DAX1 inh-2: NR0B1 (DAX1) inhibition; P51843; inhibition, % at 6.75 µM; HEK293 Gal4-DAX1 luciferase reporter, luminescence; 340,000 compounds, 0.99% hits; AID 504766;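 active = inhibition above the mean over all tested compounds plus 3 SD, cut at about 4.2% in these data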;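 also: 0% = DAX1-transfected cells with DMSO and 100% = empty-vector control cells with DMSO; inhibition shows as a rise in luminescence from relieved DAX1 repression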
Target sequence (P51843 207-470 limits assumed): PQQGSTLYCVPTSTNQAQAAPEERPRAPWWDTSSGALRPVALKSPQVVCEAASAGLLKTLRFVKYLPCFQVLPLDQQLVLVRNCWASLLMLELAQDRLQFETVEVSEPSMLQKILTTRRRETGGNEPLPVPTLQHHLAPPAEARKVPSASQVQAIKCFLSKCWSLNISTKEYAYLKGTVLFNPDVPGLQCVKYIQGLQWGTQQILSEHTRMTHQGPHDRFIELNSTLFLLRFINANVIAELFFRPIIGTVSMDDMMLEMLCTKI
LXRb hcDAF ctr: LXR-beta agonism as hcDAF-12 counter-screen; shares compounds with hcDAF-12 act; HEK293 Gal4-LXR tk-luc reporter, luminescence, 24 h; normalized: DMSO 0%, positive control 100%; activation, % at 6.8 µM; 3,400 tested, under 10 active; AID 743027;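 active = mean percent activation of the reporter above a cutoff set as the average over tested compounds plus their standard deviation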
hcDAF12 conf: hcDAF-12 agonism, confirmation assay | shares compounds with hcDAF-12 act | HEK293 hcDAF-12 lit1-tk-luc reporter, luminescence; % of Δ7-dafachronic acid response | activation, % at 6.8 µM | 3,400 compounds, 61% hits;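 active = mean activation across triplicate tests above the threshold derived from the earlier primary screen, cut at about 5.5% in these data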;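 also: 0% = DMSO only wells and 100% = 3 µM Δ7-dafachronic acid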
The depositor's hits bear a star; . = not tested or not shown. Hits are enriched below; roughly 4.1% of the tested compounds scored in any of these assays.

SMILES | hcDAF-12 act | hgDAF12 agonist | DAX1 inh-1 | ssDAF12 agonist | DAX1 inh-2 | LXRb hcDAF ctr | hcDAF12 conf
COC(=O)[C@]12C[C@H](CC(=O)NCc3cccc(C(F)(F)F)c3)C(=O)N(Cc3ccco3)C1=C[C@H](C(C)C)O[C@@H]2C1CC1 | -3 | -4 | 0 | -1 | . | . | .
CSc1ccc(C2c3[nH]c4ccccc4c3CCN2C(=O)c2ccnn2C)cc1 (stereo unspecified) | 10* | 7 | 0 | 2.0* | 1 | 1 | 8.3*
Cc1cc(NC(=O)CSc2c(C)[nH]c3ccccc23)no1 | 6.8* | 4 | 1 | 1.1* | 2 | 0 | 1
Cc1ccc(CNc2nc3ccccc3n2C)o1 | 7.8* | 12* | 1 | 1.1* | 2 | 1 | 8.3*
CCCCOCCCNC(=O)C[C@H]1C[C@@]2(C(=O)OC)C(=C[C@H](C3CCCC3)O[C@@H]2C)N(Cc2ccccc2)C1=O | -1 | 0 | 1 | -1 | . | . | .
NC(=O)c1ccccc1OCc1nc2ccccc2s1 | 14* | 13* | 2 | 0 | 2 | 1 | 14*
CN1N=C(C(=O)N2CCc3c([nH]c4ccccc34)C2c2ccccc2Cl)CCC1=O (stereo unspecified) | 7.8* | 12* | 2 | 1.7* | 0 | 0 | 6.9*
CC(=O)NC(Cc1ccccc1)C(=O)OCC(=O)c1ccc(Br)cc1 (stereo unspecified) | 0 | 1 | 0 | -2 | 0 | . | .
CCOC(=O)c1cc(NC(=O)c2ccc(Cl)cc2)c(=O)n2c1oc1ccc(Cl)cc12 | 9.3* | 4 | 0 | -1 | -1 | 0 | -2
COc1cc(Cl)ccc1OCc1cc(C(=O)N2CCCCCCC2)no1 | 1 | 3 | 1 | 0 | 0 | . | .
CCc1ccc(-c2cn(C3CCCCC3)c(=S)[nH]2)cc1 | 11* | 7 | 1 | 0 | 0 | 0 | 1
COc1ccc([N+](=O)[O-])cc1C1NN=C(c2ccccc2O)S1 (stereo unspecified) | 6.9* | 6 | 0 | 1 | 0 | 0 | 4
CCSc1cc(N2CCCC2)nc(-c2ccc(Cl)cc2)n1 | -1 | 0 | 1 | -1 | 0 | . | .
O=C(NCc1cccnc1)C1CCN(S(=O)(=O)c2cc(Cl)ccc2Cl)CC1 | -1 | -1 | 0 | -1 | 0 | . | .
C=CC[C@@H](CC(=O)N(CCO)Cc1ccccc1)C(=O)N[C@H](COC(=O)[C@@H](CC=C)Cc1ccc(F)cc1)c1ccccc1 | 7.6* | 0 | -1 | -1 | 0 | 0 | 1
COc1ccc(C(=O)Nc2nc3ccccc3[nH]2)cc1 | 0 | -6 | 0 | -1 | -4 | . | .
COC(=O)c1ccc(N=NNc2ccc(C(=O)OC)cc2)cc1 | 10* | 7 | 3 | 0 | -1 | 1 | 12*
CC(C)(C)NC(=O)C(c1ccc(O)cc1)N(Cc1ccco1)C(=O)Cn1nnc(-c2cccs2)n1 (stereo unspecified) | 8.2* | -2 | 0 | -1 | -1 | 0 | 0
COC(=O)N1Cc2ccnnc2CC1c1ccccc1-c1ccccc1 (stereo unspecified) | 0 | -4 | 0 | -1 | . | . | .
COc1cccc(-c2cn3nc4c(nc3n2)CCCC4)c1 | . | . | . | . | -1 | . | .
COc1ccc(-c2noc(CN(C)Cc3ccccc3)n2)c(OC)c1OC | 0 | -2 | 0 | -1 | 0 | . | .
C[C@H]1CN([C@@H](C)CO)C(=O)c2cc(Br)cnc2O[C@@H]1CN(C)S(=O)(=O)c1ccccc1 | 2 | -3 | 0 | -1 | 2 | . | .
O=C(O)C(=O)/C(=C\c1cccc(Cl)c1)c1ccc2ccccc2n1 | 14* | 11* | 3.8* | 2.1* | 2 | 0 | 8.6*
CCCCCN1C(=O)/C(=C/c2c(N3CCc4ccccc4C3)nc3ccccn3c2=O)SC1=S | 6.8* | 6 | 2 | 0 | 6.0* | 0 | 5
Cc1ccc(NS(=O)(=O)c2ccccc2)c([N+](=O)[O-])c1 | 0 | -1 | 2 | -1 | -1 | . | .
SMILES | hcDAF-12 act | hgDAF12 agonist | DAX1 inh-1 | ssDAF12 agonist | DAX1 inh-2 | LXRb hcDAF ctr | hcDAF12 conf
CCOC(=O)C1CCCN(C(=O)/C=C/c2ccc(Cl)cc2)C1 (stereo unspecified) | -1 | -1 | 0 | -1 | 0 | . | .
CCN(CC)S(=O)(=O)c1ccc(-c2nnc3sc4cccc(C)c4n23)cc1 | 7.1* | 5 | 0 | 1 | -2 | 0 | 4
CCOC(=O)c1nc2ccccc2s1 | 8.8* | 5 | 2 | 1.4* | 3 | 0 | 9.3*
COc1ccc(/C=C2\CCc3ccccc3C2=O)cc1O | 8.5* | 6 | 0 | 1 | -2 | 1 | 6.9*
O=C(NNc1nc2ccccc2s1)Nc1ccccc1 | 7.2* | 5 | 1 | 0 | 1 | 1 | 4
Cc1ccc(S(=O)(=O)N2CCN(C(=O)c3ccc4ccccc4n3)CC2)c(C)c1 | 7.2* | 11* | 3 | 1 | 1 | 0 | 8.4*
COc1cccc(NC(=O)C(Cc2ccccc2)NC(=O)C2CCC(C)CC2)c1 (stereo unspecified) | 8.6* | 6 | 0 | -1 | -2 | 0 | 2
COCCNC(=O)[C@]1(C#N)CC(=O)N(C)[C@@H]1c1ccccc1 | -1 | 5 | -1 | -1 | . | . | .
Cc1ccc(-c2nc3ncccc3n2O)cc1 | 0 | 2 | 0 | -1 | 2 | . | .
O=C(c1ccccc1)C1Oc2ccccc2C2CC(c3cccs3)=NN12 (stereo unspecified) | 8.3* | 7 | 2 | -1 | 4 | 0 | 3
CN(C(=O)Cn1c(=O)oc2cc(S(=O)(=O)N3CCCC3)ccc21)C1CCCCC1 | 2 | 4 | 0 | -1 | 0 | . | .
Cc1ccc2c(c1)N(CCCC(=O)NCc1ccc(F)cc1)C(=O)CO2 | -1 | 2 | 0 | -2 | . | . | .
Cc1nn(CC(=O)NCc2cc3ccccc3[nH]2)c(C)c1[N+](=O)[O-] | 9.4* | 2 | 0 | 0 | 2 | 0 | 3
COc1ccccc1C(=O)N/N=C/c1c[nH]c2ccccc12 | 7.0* | 6 | 0 | 1.4* | -1 | 0 | 6.3*
Cc1cc(C)cc(C(=O)O/N=C(\N)c2ccc(Br)cc2)c1 | 2 | 0 | 0 | -1 | -1 | . | .
COc1cccc(C(=O)NCC2CCN(C(=O)C(=O)c3cc4ccccc4o3)CC2)c1 | -2 | 0 | 1 | -1 | . | . | .
COc1ccc(/C=C(/NC(=O)c2ccco2)C(=O)NCc2ccco2)cc1OC | 1 | 1 | 1 | -1 | 0 | . | .
COc1ccc(Nc2nccc3c2ncn3C)cc1 | 6.6* | 11* | 3 | 0 | 1 | 1 | 5
Cc1ccc(NC(=O)Nc2cc(C)on2)cc1 | 0 | 5 | 1 | -1 | 1 | . | .
Cc1cccc(C(=O)NCCN(C)C)c1 | 1 | 0 | 0 | -1 | 1 | . | .
Cc1cc(OCCN2CCOCC2)ccc1[N+](=O)[O-] | 5 | 4 | 2 | 0 | 0 | . | .
Nc1c(Cl)c(Cl)nc(C(=O)N/N=C/c2ccco2)c1Cl | 6.9* | 3 | 0 | 0 | -1 | 0 | 3

Assay outcomes deposited in PubChem BioAssay by The Scripps Research Institute Molecular Screening Center.
